# Compound activity as filed in PubChem BioAssay.
# Shown are actives, neighbours in structure and some others; about 1.2% of the full set was active somewhere.
# RGS8-Gao reg: modulates binding of RGS8 to human Galphao; 220,000 compounds, 0.34% hits; multiplexed bead flow cytometry; actives lie on both sides; response (percent of control binding), % at 10 µM; P09471; in the data active means response below about 60% or above about 140%; inactive means in between;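 further: Galphao activated as the GDP aluminium fluoride complex binding bead-coupled RGS8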
# RGS16-Gao: regulators of human RGS16-Galphao interaction. O15492+P09471. bead-based flow cytometry RGS16-Galphao binding, fluorescence; actives lie on both sides. binding response (% of control), % at 10 µM. 220,000 compounds, 0.38% hits;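 further: Galphao activated by GDP with aluminum fluoride before binding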
# GSH bead fluor: GSH bead compound fluorescence profile | GSH beads flow cytometry, compound fluorescence 488/530 nm; stronger effect = higher value | AID 1776 | fluorescence (KMESF) at 10 µM | 190,000 compounds, 0.25% hits; in the data active means fluorescence above about 89;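 further: glutathione beads carrying GST-tagged Bcl family fusion proteins plus one bare bead set; values are compound well signal with DMSO vehicle wells as background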
# RGS4-Gao reg: human RGS4-Galphao interaction regulation; Multiplexed bead flow cytometry, RGS4-Galphao binding; actives lie on both sides; 220,000 compounds, 0.33% hits; binding response (% of control), % at 10 µM; P09471; in the data active means binding response below about 49% or above about 150%; inactive means in between;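 further: fluorescent Galphao activated with aluminum fluoride binding bead-coupled RGS4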
# Avidin bead fluor: avidin bead compound fluorescence profile. Avidin beads, compound fluorescence 488/530 nm, flow cytometry; stronger effect = higher value. fluorescence (KMESF) at 10 µM. 220,000 compounds, 0.38% hits. AID 1775; in the data active means fluorescence above about 47
# RGS7-Gao reg: modulates binding of RGS7 to human Galphao; binding response (% of control), % at 10 µM; AID 1439; P09471; Multiplexed bead flow cytometry; actives lie on both sides; 220,000 compounds, 0.35% hits; in the data active means binding response below about 49% or above about 150%; inconclusive means no clear call, values can overlap the other calls; inactive means in between;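 further: fluorescent Galphao held in activated GDP-AlF4 state binding bead-coupled RGS7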
# RGS4-Gao HTS: regulators of human RGS4-Galphao interaction | shares compounds with RGS16-Gao | 1,600 compounds, 99% hits | AID 1504 | RGS4–Galpha-o binding response, % at 10 µM | multiplexed bead flow cytometry, RGS–Galpha-o binding;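 further: fluorescently labeled Galpha-o bound to GDP with aluminium fluoride binding biotinylated RGS beads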
# Avidin counter: interferes with biotinylated probe binding to avidin beads; shares compounds with RGS16-Gao; streptavidin beads, fluorescein-biotin binding, flow cytometry; inhibition, % at 10 µM; 1,700 tested, under 10 active;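 active means inhibition above 50%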;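 further: median green fluorescence of gated singlet beads compared with DMSO control wells; 0% = DMSO wells and 100% = complete loss of bead fluorescence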
# RGS8-Gao single: confirmation of regulators of human RGS8-Galphao interaction; 1,700 compounds, 3% hits; AID 1836; binding response (% of control), % at 10 µM; bead-based flow cytometry RGS8-Galphao binding, fluorescence; actives lie on both sides; shares compounds with RGS16-Gao; in the data active means binding response below about 72% or above about 130%; inactive means in between;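 further: Galphao activated as GDP AlF4 complex before binding bead RGS8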
# RGS7-Gao confirm: confirmation of regulators of human RGS7-Galphao interaction. bead-based flow cytometry RGS7-Galphao binding; actives lie on both sides. response (percent of control binding), % at 10 µM. 1,700 compounds, 7.8% hits. shares compounds with RGS16-Gao; in the data active means response below about 75% or above about 130%; inactive means in between;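 further: fluorescent Galphao activated with GDP and aluminum fluoride binding bead-coupled RGS7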
# RGS16-Gao conf: RGS16-Galphao interaction regulation, single point confirmation; bead-based flow cytometry, RGS16-Galphao binding; actives lie on both sides; 1,700 compounds, 4% hits; response (% of control binding), % at 10 µM; AID 1838; shares compounds with RGS16-Gao; in the data active means response below about 74% or above about 130%; inactive means in between;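 further: Galphao activated as the GDP aluminium fluoride complex binding bead-coupled RGS16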
# RGS4-Gao confirm: confirmation of regulators of human RGS4-Galphao interaction. shares compounds with RGS16-Gao. RGS4-Galphao binding, multiplexed bead flow cytometry; actives lie on both sides. AID 1840. binding response (% of control), % at 10 µM. 1,700 compounds, 4% hits; in the data active means binding response below about 74% or above about 130%; inactive means in between
# RGS19-Gao conf: RGS19-Galphao interaction regulation, single point confirmation. shares compounds with RGS16-Gao. bead-based flow cytometry RGS19-Galphao binding; actives lie on both sides. response (percent of control binding), % at 10 µM. 1,700 compounds, 5% hits. AID 1841; in the data active means response below about 50% or above about 160%; inactive means in between;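 further: 100% = no compound control and 0% = blank background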
# * = called active by the depositor; ? = inconclusive; . = no result shown; [ ] = remark or other dose. Unless noted, how the calls were made is not given here.
SMILES,RGS8-Gao reg,RGS16-Gao,GSH bead fluor,RGS4-Gao reg,Avidin bead fluor,RGS7-Gao reg,RGS4-Gao HTS,Avidin counter,RGS8-Gao single,RGS7-Gao confirm,RGS16-Gao conf,RGS4-Gao confirm,RGS19-Gao conf
C=CCn1c(O)c(C=NCCN2CCOCC2)c(=O)[nH]c1=S,101,103,.,100,6,?,.,.,.,.,.,.,.
Cc1ccc(-n2cc(CNC(C)Cc3cnccn3)c(-c3cccc(C)c3)n2)cc1 (stereo unspecified),100,101,14,99,1,102,.,.,.,.,.,.,.
Cc1ccc(C(=O)N[C@@H](C)CN2C3=NC[C@@H](Cc4ccccc4)N3C[C@H]2Cc2ccc(O)cc2)cc1Br,18*,9.1*,22,17*,-1,5.7*,.,2,103,103,99,103,96
O=c1[nH]c(=S)n(Cc2ccco2)c(O)c1C=NCc1cccs1,.,.,40,.,.,.,.,-1,87,53*,74*,66*,47*
c1ccc(CCn2nnnc2CN2CCC(n3nnc4ccccc43)CC2)cc1,161*[activator],434,7,131,6,128,131*,-1,105,105,105,103,106
Clc1cc(Cl)cc(NC2=NCCS2)c1,17*,-17*,.,-29*,-3,?,.,0,103,106,102,106,98
Cc1ccc(-n2c(O)c(C=Nc3ccc(Br)cn3)c(=O)[nH]c2=O)cc1,107,104,17,98,7,103,.,.,.,.,.,.,.
CC(C)N1C(=O)CC2(CC[N+](C)(CCOC(=O)C(O)(c3ccccc3)c3ccccc3)CC2)C1=O (stereo unspecified),32*,25*,34,32*,4,27*,.,3,104,102,101,102,85
Cc1cccc(N2C(=O)NC(=O)/C(=C\c3cccn3-c3ccc(Cl)cc3)C2=O)c1,89,95,12,129,402*,233*[activator],129*,.,.,.,.,.,.
Nc1ccccc1N=Cc1c(O)n(CCC2=CCCCC2)c(=O)[nH]c1=O,100,100,10,100,19,96,.,.,.,.,.,.,.
CCOC(=O)N1CCC(NC(=O)CCc2nc(C3=CCN(C)CC3)no2)CC1,101,109,23,125,166*,190*[activator],125*,.,.,.,.,.,.
